# Laboratory results from PubChem BioAssay (NCATS).
# Activity calls are given as the source filed them. The call rests on the fitted dose curve.
# Test: qHTS drug screen for cell cycle checkpoint inhibitors in PARPi-resistant BRCA-mutant ovarian cancer cell lines. (AID 1963452)
# Conditions: PEO1/OlaR viability, CellTiter-Glo luminescence, 96 h; for Z-AUC: stronger effect = lower value
# In short: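 PEO1, PEO4 and PEO1/OlaR ovarian cancer cells, 600 per well, exposed 96 h at 37C to a dilution series. Viability read by CellTiter-Glo luminescence, normalized to DMSO and empty wells; activity summarized as Z-AUC.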
# [1] = measured here: PEO1 parental Z-AUC
# Potency means the concentration at half of the fitted maximal effect.
Compound,Z-AUC,Z-AUC [1],Z-AUC (measured here: PEO4 Z-AUC),Potency
Cn1nnc2c(C(N)=O)ncn2c1=O,1.52 (inactive),1.36,1.39,
O=S(=O)(c1cccc2cnccc12)N1CCCNCC1,-0.00128 (inactive),-0.265,0.443,
COC(=O)Nc1nc2ccc(C(=O)c3ccccc3)cc2[nH]1,,-1.51,-1.61,0.436 µM (active)
CC(=O)[C@H]1CC[C@H]2[C@@H]3CC=C4C[C@@H](O)CC[C@]4(C)[C@H]3CC[C@]12C,1.05 (inactive),0.974,0.706,
O=S(=O)(O)CCS,0.603 (inactive),1.56,1.53,
COc1cc2nc(N3CCCN(C)CC3)nc(NC3CCN(Cc4ccccc4)CC3)c2cc1OC,0.899 (inactive),0.933,0.922,
C[C@]12C=CC(=O)C=C1CC[C@@H]1[C@@H]2C(=O)C[C@@]2(C)[C@H]1CC[C@]2(O)C(=O)CO,-0.919 (inactive),-0.762,-0.828,
C[C@@H](NCCCc1cccc(C(F)(F)F)c1)c1cccc2ccccc12,0.769 (inactive),0.263,0.404,
O=NN(CCCl)C(=O)NC1CCCCC1,0.23 (inactive),1.4,1.4,
COC(=O)Nc1nc2ccc(Sc3ccccc3)cc2[nH]1,-0.927 (inactive),-0.935,-0.94,
Nc1nc(N)nc(-c2cc(Cl)ccc2Cl)n1,0.87 (inactive),0.667,0.862,
COc1cc(NCc2ccc3nc(N)nc(N)c3c2C)cc(OC)c1OC,0.262 (inactive),0.153,-0.254,
S=P(N1CC1)(N1CC1)N1CC1,0.79 (inactive),1.48,1.59,
CO[C@@H]1[C@@H](OC(N)=O)[C@@H](O)[C@H](Oc2ccc3c(O)c(NC(=O)c4ccc(O)c(CC=C(C)C)c4)c(=O)oc3c2C)OC1(C)C,-0.0911 (inactive),0.276,0.63,
CN(Cc1cc(Br)cc(Br)c1N)C1CCCCC1,1.09 (inactive),1.12,1.04,
CCCOc1ccc(C(=O)OCCN(CC)CC)cc1N,1.6 (inactive),1,0.987,
O=c1oc2c(O)c(O)cc3c(=O)oc4c(O)c(O)cc1c4c23,0.559 (inactive),0.754,0.513,

Compound,Z-AUC,Z-AUC [1],Z-AUC (measured here: PEO4 Z-AUC),Potency
COc1cc2ncnc(Nc3cccc(Cl)c3)c2cc1OC,0.0605 (inactive),0.96,0.239,
CCc1c2c(nc3ccc(OC(=O)N4CCC(N5CCCCC5)CC4)cc13)-c1cc3c(c(=O)n1C2)COC(=O)[C@]3(O)CC,,-2.61,-1.83,0.0309 µM (active)
NCCCC(O)(P(=O)(O)O)P(=O)(O)O,0.983 (inactive),0.814,0.863,
OCc1ccc(-c2nn(Cc3ccccc3)c3ccccc23)o1,0.562 (inactive),1.06,0.997,
O=C(O)c1cn(C2CC2)c2cc(N3CCNCC3)c(F)cc2c1=O,0.135 (inactive),0.154,0.682,
O=C(NCC1CN(c2ccc(N3CCOCC3=O)cc2)C(=O)O1)c1ccc(Cl)s1 (configuration not stated),-0.884 (inactive),-0.579,-0.444,
Cc1ccc(S(=O)(=O)N[C@@H](Cc2ccccc2)C(=O)CCl)cc1,1.05 (inactive),1.44,1.24,
CC(C)(C#N)c1cc(Cn2cncn2)cc(C(C)(C)C#N)c1,1.1 (inactive),1.39,1.04,
O=c1cc(O)c(Cl)c[nH]1,1.39 (inactive),1.19,1.11,
CCC(=O)O[C@]1(C(=O)SCF)[C@H](C)C[C@H]2[C@@H]3C[C@H](F)C4=CC(=O)C=C[C@]4(C)[C@@]3(F)[C@@H](O)C[C@@]21C,-1.29 (inactive),-0.0288,-0.807,
CCn1cc(C(=O)O)c(=O)c2cc(F)c(N3CCNCC3)cc21,0.488 (inactive),0.343,0.192,
CCOc1cc(N)c(Cl)cc1C(=O)NCC1CN(Cc2ccc(F)cc2)CCO1 (configuration not stated),1.79 (inactive),1.17,1.21,
O=C(O)c1ccc(-n2nc(-c3ccccc3O)nc2-c2ccccc2O)cc1,0.434 (inactive),-0.254,-0.47,
CCCCOc1ccc(CC(=O)NO)cc1,-0.866 (inactive),-0.714,-0.748,
CC(C)C1CCC(C(=O)N[C@H](Cc2ccccc2)C(=O)O)CC1 (some centres not stated),1.31 (inactive),1.43,0.601,
N=C(N)c1ccc(OCCCCCOc2ccc(C(=N)N)cc2)cc1,0.0445 (inactive),-0.0701,0.016,
O=C(O)C1CCCN(CCC=C(c2ccccc2)c2ccccc2)C1 (configuration not stated),1.76 (inactive),1.39,1.34,
